# Results: PubChem BioAssay
# Several values for one entry are separate records, joined by “and”; a condition that tells them apart may be missing. Equal entries are not always repeated. Activity calls are given as the source filed them.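 Rule for the calls, unless noted: active = thallium flux through the channel raised or lowered by more than 3 SD from vehicle-only wells, actives on both sides; inactive = the rest.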
# How the values were obtained:
# [1] = liver-stage malaria parasite growth inhibition, primary screen, cell-based, HepG2, luciferase luminescence, HepG2 viability (AID 624349; in the data active = parasite load remaining mostly below about 12%, no sharp cut-off; inactive = mostly above about 10%;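 note: 100% = mean of DMSO negative control wells on the same plate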); conditions: P. berghei liver stage in HepG2, luciferase luminescence, concentration not given here; parasite load remaining: stronger effect = lower value; viability: measured here: HepG2 viability without parasites
# [2] = Cy5 fluorescence interference with SSB-bound oligo, artefact control for HCV NS3 helicase inhibitor project, biochemical, NIH Clinical Collection, E. coli SSB (AID 743268; call rule not given here)
# [3] = test system: Hepatitis C virus NS3 helicase; assay: HCV NS3 helicase inhibitors, primary screen, biochemical, fluorescence polarization, NIH Clinical Collection (AID 743270; call rule not given here); conditions: NS3 helicase binding to Cy5-dT15 DNA, stronger effect = higher value, concentration not given here
# [4] = target: Single-stranded DNA-binding protein (Escherichia coli (strain K12)) (UniProt P0AGE0); assay: E. coli SSB displacement from DNA, counter-screen for HCV NS3 helicase inhibitor project, biochemical, fluorescence polarization, NIH Clinical Collection (AID 743271; in the data active = inhibition above about 28%); conditions: stronger effect = higher value, concentration not given here
# [5] = fluorescence interference in NS3h assay format, artefact control for HCV NS3 helicase inhibitor project, biochemical, NIH Clinical Collection (AID 743272; call rule not given here;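 note: HCV NS3 helicase with a Cy5 labelled single stranded DNA probe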); conditions: fluorescence interference counterscreen, stronger effect = lower value
# [6] = target: 6-phosphogluconate dehydrogenase, decarboxylating (Homo sapiens) (UniProt P52209); assay: 6PGD enzyme inhibitors, primary screen, biochemical, human, recombinant enzyme, NADPH absorbance (AID 1159550;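 active = at least 20% inhibition of 6-phosphogluconate dehydrogenase activity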); conditions: recombinant 6PGD, NADPH absorbance 341 nm; at 10 µM; stronger effect = higher value
# Sequence of 6-phosphogluconate dehydrogenase, decarboxylating (Homo sapiens) (P52209 whole entry, looked up): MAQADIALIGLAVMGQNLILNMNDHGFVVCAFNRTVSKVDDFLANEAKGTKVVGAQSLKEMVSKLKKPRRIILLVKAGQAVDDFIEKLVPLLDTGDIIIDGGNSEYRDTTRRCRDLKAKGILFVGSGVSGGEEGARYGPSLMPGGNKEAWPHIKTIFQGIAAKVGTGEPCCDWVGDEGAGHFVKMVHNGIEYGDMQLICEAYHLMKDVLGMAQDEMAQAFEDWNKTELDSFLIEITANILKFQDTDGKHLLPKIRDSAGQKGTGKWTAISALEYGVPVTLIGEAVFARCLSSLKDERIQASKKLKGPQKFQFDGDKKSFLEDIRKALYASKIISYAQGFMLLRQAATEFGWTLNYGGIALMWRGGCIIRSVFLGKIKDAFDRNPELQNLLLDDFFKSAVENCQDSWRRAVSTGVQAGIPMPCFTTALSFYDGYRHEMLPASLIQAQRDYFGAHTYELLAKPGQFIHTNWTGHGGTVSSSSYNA
# [7] = modulation of C. elegans fzo-1 (AID 1259413; call rule not given here;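 note: fzo-1 mutant C. elegans worms in liquid wells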); conditions: C. elegans fzo-1 modulator screen, mean read-out; stronger effect = higher value
# [8] = differential killing of epithelial or mesenchymal cells, primary screen, imaging, PC-3E GFP, TEM4-18 mCherry, co-culture (AID 1345086;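 active = compounds killing one labelled cell type while sparing the other, by normalised counts and ratio limits, not self-fluorescent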;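 for all read-outs here: cells exposed to compound for 72 h before imaging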;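 for red/green cell ratio (normalised): normalised mesenchymal count divided by normalised epithelial count so high means epithelial killing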); conditions: imaging cell counts, at 1 µM; for red/green cell ratio (normalised): actives lie on both sides, counts scaled to control wells, 1 = unselective
# [9] = sensitizers of A549 cells to miR-34 induction, primary screen, imaging, A549 dox-inducible miR-34, nuclei and caspase counts (AID 1347080;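 active = compounds whose cell count with miR-34 switched on is under 0.7 times the count with it off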); conditions: A549 miR-34 inducible, Hoechst nuclei count, 48 h
# [10] = viability rescue of complex I mutant cybrids, primary screen, cell-based, galactose medium, ATP luminescence (AID 1645843;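 active = z-score of at least 1.8 in each of two replicates, scored against plate mean and spread of sample wells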;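 note: positive z means more ATP and so rescue of galactose-driven cybrid death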); conditions: complex I mutant cybrid cells, 72 h, stronger effect = higher value
# [11] = test system: F380Y; assay: modulators of BK channel variants, profiling panel, selectivity assay, cell-based, U2OS BacMam, thallium flux, beta subunits (AID 1259406); conditions: at 30 µM;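 note: initial slope of Thallos dye fluorescence rise after thallium is added; log ratio against the mean of 0.3% DMSO vehicle wells on the same plate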
# [12] = test system: F380Y/beta2Delta; assay: as above; conditions: at 30 µM
# [13] = target: Calcium-activated potassium channel subunit alpha-1 (Homo sapiens) + Leucine-rich repeat-containing protein 26 (Homo sapiens) (UniProt Q12791+Q2I0M4); assay: as above; conditions: F380Y/Slo1WT/gamma1, at 30 µM
# Sequence of Calcium-activated potassium channel subunit alpha-1 (Homo sapiens) + Leucine-rich repeat-containing protein 26 (Homo sapiens) (Q2I0M4 whole entry, looked up, one chain of several): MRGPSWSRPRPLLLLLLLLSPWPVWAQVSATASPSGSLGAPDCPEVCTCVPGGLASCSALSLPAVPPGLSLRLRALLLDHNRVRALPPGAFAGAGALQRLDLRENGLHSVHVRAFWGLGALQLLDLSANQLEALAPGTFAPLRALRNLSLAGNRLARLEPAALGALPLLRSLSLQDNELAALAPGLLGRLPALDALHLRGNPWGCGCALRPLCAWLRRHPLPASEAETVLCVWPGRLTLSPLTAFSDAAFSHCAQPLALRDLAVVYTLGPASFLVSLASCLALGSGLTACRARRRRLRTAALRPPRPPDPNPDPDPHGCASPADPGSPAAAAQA
# [14] = test system: R275C; assay: as above; conditions: at 30 µM
# [15] = test system: R275C/beta1; assay: as above; conditions: at 30 µM
# [16] = test system: R275C/beta2Delta; assay: as above; conditions: at 30 µM
# [17] = survival rescue of mitochondrial mutant cells in low glucose, primary screen, MELAS cybrids, Rieske KO mouse fibroblasts, CellTiter-Glo (AID 1508586;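 active = mean z-score across replicates of 1.96 or higher in either the MELAS or the Rieske mutant cell line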;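 note: z relative to plate mean and SD of compound and empty wells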)
# [18] = target: NAD(+) hydrolase SARM1 (Homo sapiens) (UniProt Q6SZW1); assay: SARM1 TIR NADase inhibitors, cell lysate, NAD-Glo luminescence (AID 1508614;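 active = compound whose remaining NAD level is above about 45 nM, limit read from the data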;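 note: higher remaining NAD means stronger inhibition of SARM1 NADase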); conditions: SAM-TIR HEK293T lysate NADase, at 1 µM, stronger effect = higher value
# Sequence of NAD(+) hydrolase SARM1 (Homo sapiens) (Q6SZW1 whole entry, looked up, the tested form may be a part): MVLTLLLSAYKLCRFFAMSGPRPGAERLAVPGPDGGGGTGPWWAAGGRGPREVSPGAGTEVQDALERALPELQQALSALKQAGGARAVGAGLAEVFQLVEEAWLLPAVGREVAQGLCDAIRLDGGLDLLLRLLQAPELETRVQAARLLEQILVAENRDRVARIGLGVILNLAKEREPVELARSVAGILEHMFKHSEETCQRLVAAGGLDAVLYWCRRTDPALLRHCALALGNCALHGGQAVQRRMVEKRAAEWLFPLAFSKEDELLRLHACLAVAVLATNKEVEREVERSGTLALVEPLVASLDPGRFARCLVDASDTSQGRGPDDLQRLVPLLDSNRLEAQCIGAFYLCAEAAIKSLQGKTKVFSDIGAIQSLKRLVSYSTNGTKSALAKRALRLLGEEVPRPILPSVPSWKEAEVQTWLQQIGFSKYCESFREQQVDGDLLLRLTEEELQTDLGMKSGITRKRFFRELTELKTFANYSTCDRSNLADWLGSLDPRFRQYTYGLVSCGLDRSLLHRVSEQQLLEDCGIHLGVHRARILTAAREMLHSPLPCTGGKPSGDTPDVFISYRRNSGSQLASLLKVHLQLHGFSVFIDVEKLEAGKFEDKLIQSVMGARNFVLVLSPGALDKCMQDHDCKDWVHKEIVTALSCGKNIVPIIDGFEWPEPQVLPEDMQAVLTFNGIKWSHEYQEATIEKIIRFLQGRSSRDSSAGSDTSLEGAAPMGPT
# [19] = target: Mitogen-activated protein kinase 7 (Homo sapiens) (UniProt Q13164); assay: ERK5 transactivation activators in reporter cells, primary screen, cell-based, HTS (AID 1508626;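 active = luciferase signal above three times the same-plate solvent-only control wells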;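 note: luciferase driven by Gal4-ERK5 fusion binding five Gal4 sites before minimal TATA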); conditions: HeLa Gal4-ERK5 transactivation, 18 h, at 5 µM, stronger effect = higher value
# Sequence of Mitogen-activated protein kinase 7 (Homo sapiens) (Q13164 whole entry, looked up, the tested form may be a part): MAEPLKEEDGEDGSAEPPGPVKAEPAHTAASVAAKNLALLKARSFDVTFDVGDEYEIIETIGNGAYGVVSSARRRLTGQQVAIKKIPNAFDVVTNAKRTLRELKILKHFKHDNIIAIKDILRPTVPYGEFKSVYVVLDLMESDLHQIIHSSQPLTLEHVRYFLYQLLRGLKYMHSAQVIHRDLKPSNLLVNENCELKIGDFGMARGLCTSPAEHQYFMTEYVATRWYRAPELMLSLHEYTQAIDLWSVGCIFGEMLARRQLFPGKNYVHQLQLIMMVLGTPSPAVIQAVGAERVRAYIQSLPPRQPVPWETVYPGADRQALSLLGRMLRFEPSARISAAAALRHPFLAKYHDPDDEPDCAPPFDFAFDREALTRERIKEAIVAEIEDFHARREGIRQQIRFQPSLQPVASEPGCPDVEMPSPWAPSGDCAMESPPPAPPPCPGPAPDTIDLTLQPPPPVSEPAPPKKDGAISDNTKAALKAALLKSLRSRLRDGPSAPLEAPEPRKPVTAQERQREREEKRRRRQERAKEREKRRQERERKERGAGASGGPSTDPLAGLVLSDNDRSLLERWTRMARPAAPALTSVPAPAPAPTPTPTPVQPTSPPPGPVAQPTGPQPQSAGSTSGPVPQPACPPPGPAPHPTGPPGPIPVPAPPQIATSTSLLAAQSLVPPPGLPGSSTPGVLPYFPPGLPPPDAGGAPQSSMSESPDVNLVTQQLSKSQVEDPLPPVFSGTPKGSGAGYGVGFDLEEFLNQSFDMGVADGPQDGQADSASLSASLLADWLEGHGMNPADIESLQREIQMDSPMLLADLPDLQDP
# [20] = measured here: epithelial PC-3E GFP cell survival
# [21] = measured here: mesenchymal TEM4-18 mCherry cell survival
# [22] = stronger effect = lower value, cell number ratio, induced over uninduced
# [23] = measured here: relative caspase fold change +Dox/-Dox
# [24] = measured here: total cells with miR-34 induction, stronger effect = lower value
# [25] = measured here: total cells without miR-34 induction
# [26] = MELAS cybrid survival, CellTiter-Glo 48 h, stronger effect = higher value
# [27] = Rieske KO mouse fibroblast survival, CellTiter-Glo 72 h
smiles,measurement,setting,value
O=[N+]([O-])c1cccc2cn[nH]c12,parasite load remaining,[1],55.2% (inactive)
same,viability,[1],68.7%
same,fluorescence ratio,[2],0.99 (inactive)
same,inhibition,[3],1.53% (inactive)
same,inhibition,[4],-2.76% (inactive)
same,fluorescence ratio,[5],0.97 (inactive)
same,inhibition,[6],-14.4% (inactive)
same,mean signal,[7],242 (inactive)
same,red/green cell ratio (normalised),[8],0.79 (inactive)
same,normalised cell number,[8]; [20],1.44
same,normalised cell number,[8]; [21],1.13
same,fold change,[9]; [22],1.03 (inactive) and 0.867 (inactive) and 0.91 (inactive)
same,fold change,[9]; [23],0.865 and 1.54 and 0.678
same,cell count,[9]; [24],10200 and 8750 and 8260
same,cell count,[9]; [25],9850 and 10100 and 9080
same,z-score,[10],0.295 (inactive) and 0.3 (inactive) and -0.14 (inactive)
same,log fold change Tl+ flux,[11],0.0311 (inactive)
same,log fold change Tl+ flux,[12],-0.000818 (inactive)
same,log fold change Tl+ flux,[13],0.0381 (inactive)
same,log fold change Tl+ flux,[14],-0.025 (inactive)
same,log fold change Tl+ flux,[15],-0.0288 (inactive)
same,log fold change Tl+ flux,[16],0.0285 (inactive)
CC[C@H]1OC(=O)[C@H](C)[C@@H](O[C@H]2C[C@@](C)(OC)[C@@H](O)[C@H](C)O2)[C@H](C)[C@@H](O[C@@H]2O[C@H](C)C[C@H](N(C)C)[C@H]2O)[C@](C)(OC)C[C@@H](C)C(=O)[C@H](C)[C@@H](O)[C@]1(C)O,fluorescence ratio,[2],1.06 (inactive)
same,inhibition,[3],-0.4% (inactive)
same,inhibition,[4],-3.18% (inactive)
same,fluorescence ratio,[5],0.99 (inactive)
same,inhibition,[6],2.59% (inactive)
same,mean signal,[7],229 (inactive)
same,red/green cell ratio (normalised),[8],0.75 (inactive)
same,normalised cell number,[8]; [20],1.39
same,normalised cell number,[8]; [21],1.04
same,fold change,[9]; [22],0.89 (inactive) and 0.856 (inactive)
same,fold change,[9]; [23],4.5 and 0.962
same,cell count,[9]; [24],11300 and 8870
same,cell count,[9]; [25],12700 and 10400
same,z-score,[17]; [26],-0.605 (inactive) and -0.357 (inactive)
same,z-score,[17]; [27],-0.647 and -0.657
same,remaining NAD,[18],10 nM (inactive)
same,luciferase signal,[19],44 AU (inactive)
same,z-score,[10],-0.33 (inactive)
same,log fold change Tl+ flux,[11],0.0307 (inactive)
same,log fold change Tl+ flux,[12],-0.0353 (inactive)
same,log fold change Tl+ flux,[13],-0.0843 (inactive)
same,log fold change Tl+ flux,[14],-0.104 (inactive)
same,log fold change Tl+ flux,[15],-0.0277 (inactive)
same,log fold change Tl+ flux,[16],0.033 (inactive)
CS(=O)(=O)c1ccc(C2=C(c3ccccc3)C(=O)OC2)cc1,fluorescence ratio,[2],1.03 (inactive)
same,inhibition,[3],3.56% (inactive)
same,inhibition,[4],1.44% (inactive)
same,fluorescence ratio,[5],0.97 (inactive)
same,inhibition,[6],-26.3% (inactive)
same,mean signal,[7],215 (inactive)
same,red/green cell ratio (normalised),[8],0.98 (inactive)
same,normalised cell number,[8]; [20],0.93
same,normalised cell number,[8]; [21],0.92
same,z-score,[17]; [26],-0.068 (inactive) and 0.18 (inactive) and -0.373 (inactive)
same,z-score,[17]; [27],-0.00526 and -0.204 and -0.438
same,remaining NAD,[18],10 nM (inactive)
same,luciferase signal,[19],192 AU (inactive)
same,z-score,[10],0.26 (inactive) and 0.525 (inactive)
same,log fold change Tl+ flux,[11],0.0227 (inactive)
same,log fold change Tl+ flux,[12],0.00326 (inactive)
same,log fold change Tl+ flux,[13],0.022 (inactive)
same,log fold change Tl+ flux,[14],-0.068 (inactive)
same,log fold change Tl+ flux,[15],0.023 (inactive)
same,log fold change Tl+ flux,[16],0.00437 (inactive)
O=C(O)C(O)C(O)C(=O)O (configuration not stated),inhibition,[6],6.59% (inactive)
